Several values for one entry are separate records, joined by “and”; a condition that tells them apart may be missing. Equal entries are not always repeated. The source holds several records for some structures; these can differ, active in one and inactive in another. Activity calls are given as the source filed them. The calls were made as follows: active = hit-call score of the fitted dose curve at least 0.9, where 1 is the maximum; inactive = score below 0.9.
Assays:
[1] = APR_HepG2_NuclearSize_72hr: Apredica 72-hour HepG2 Assay for Nuclear Size (AID 2282925); conditions: high-content imaging, actives raise or lower the signal
In short: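 Read-out: nuclear diameter from Hoechst 33342 images (ArrayScan, 20x, six fields/well), via cell-cycle image analysis. HepG2 were dosed 0.39–200 uM for 72 hr in 0.5% DMSO. Bidirectional fit relative to DMSO.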

[2] = ATG_CRE_CIS: Attagene CIS-FACTORIAL HepG2 Assay for human cAMP Responsive Element (CRE) binding protein 3 (AID 2282926); conditions: HepG2 CRE cis-reporter, Attagene multiplexed mRNA; actives raise or lower the signal
In short: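 Cells carrying cis-regulated reporter constructs respond through their own endogenous factors. After 24 h treatment, RNA is reverse-transcribed, amplified, labelled and sized by capillary electrophoresis; up- and down-regulation are both scored against vehicle.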

[3] = target: CCAAT/enhancer-binding protein beta (Homo sapiens) (UniProt P17676); experiment: ATG_C_EBP_CIS: Attagene CIS-FACTORIAL HepG2 Assay for human CCAAT/Enhancer Binding Protein (C/EBP) beta (AID 2282927); conditions: HepG2 Attagene cis-factorial transcription factor reporter; actives raise or lower the signal
CCAAT/enhancer-binding protein beta (Homo sapiens), sequence (P17676 whole entry, looked up): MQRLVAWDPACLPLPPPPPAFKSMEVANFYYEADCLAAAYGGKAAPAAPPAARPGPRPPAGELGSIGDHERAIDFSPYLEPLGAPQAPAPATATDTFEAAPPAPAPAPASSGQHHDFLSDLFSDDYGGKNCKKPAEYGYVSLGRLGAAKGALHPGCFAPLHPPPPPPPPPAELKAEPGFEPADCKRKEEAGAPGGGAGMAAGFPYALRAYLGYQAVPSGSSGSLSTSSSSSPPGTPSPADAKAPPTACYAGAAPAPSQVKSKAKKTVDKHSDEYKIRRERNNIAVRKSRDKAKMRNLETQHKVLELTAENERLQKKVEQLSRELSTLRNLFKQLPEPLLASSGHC
In short: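 HepG2, transient MRTU transfection, 24 h treatment. RT-PCR plus CE fluorescence; DMSO negative control, bidirectional fit.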

[4] = ATG_CMV_CIS: Attagene CIS-FACTORIAL HepG2 Assay for human CMV (Internal Marker) (AID 2282928); conditions: HepG2 CMV promoter reporter, transcription factor profiling; actives raise or lower the signal;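 also: endpoint acts as a background internal control marker rather than a target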
In short: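 24 h chemical treatment, HepG2 with transient multi-reporter transfection; RNA → oligo(dT) RT → PCR → 6-FAM extension → HpaI digest → CE fluorescence. Bidirectional fit, DMSO negative control.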

[5] = ATG_DR4_LXR_CIS: Attagene CIS-FACTORIAL HepG2 Assay for human Liver X Receptor (LXR), DR4 submotif (AID 2282929); conditions: HepG2 Attagene DR4 cis-reporter, mRNA transcription; actives raise or lower the signal
In short: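 Transiently transfected HepG2 liver cells; cis-regulated reporters; 24 h dosing. RT-PCR plus CE read-out of reporter mRNA. DMSO baseline, bidirectional curve fitting.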

[6] = target: Aryl hydrocarbon receptor (Homo sapiens) (UniProt P35869); experiment: ATG_Ahr_CIS: Attagene CIS-FACTORIAL HepG2 Assay for human Aryl Hydrocarbon Receptor (Ahr) (AID 2282930); conditions: HepG2 AhR cis-factorial reporter transcription; actives raise or lower the signal
Aryl hydrocarbon receptor (Homo sapiens), sequence (P35869 whole entry, looked up): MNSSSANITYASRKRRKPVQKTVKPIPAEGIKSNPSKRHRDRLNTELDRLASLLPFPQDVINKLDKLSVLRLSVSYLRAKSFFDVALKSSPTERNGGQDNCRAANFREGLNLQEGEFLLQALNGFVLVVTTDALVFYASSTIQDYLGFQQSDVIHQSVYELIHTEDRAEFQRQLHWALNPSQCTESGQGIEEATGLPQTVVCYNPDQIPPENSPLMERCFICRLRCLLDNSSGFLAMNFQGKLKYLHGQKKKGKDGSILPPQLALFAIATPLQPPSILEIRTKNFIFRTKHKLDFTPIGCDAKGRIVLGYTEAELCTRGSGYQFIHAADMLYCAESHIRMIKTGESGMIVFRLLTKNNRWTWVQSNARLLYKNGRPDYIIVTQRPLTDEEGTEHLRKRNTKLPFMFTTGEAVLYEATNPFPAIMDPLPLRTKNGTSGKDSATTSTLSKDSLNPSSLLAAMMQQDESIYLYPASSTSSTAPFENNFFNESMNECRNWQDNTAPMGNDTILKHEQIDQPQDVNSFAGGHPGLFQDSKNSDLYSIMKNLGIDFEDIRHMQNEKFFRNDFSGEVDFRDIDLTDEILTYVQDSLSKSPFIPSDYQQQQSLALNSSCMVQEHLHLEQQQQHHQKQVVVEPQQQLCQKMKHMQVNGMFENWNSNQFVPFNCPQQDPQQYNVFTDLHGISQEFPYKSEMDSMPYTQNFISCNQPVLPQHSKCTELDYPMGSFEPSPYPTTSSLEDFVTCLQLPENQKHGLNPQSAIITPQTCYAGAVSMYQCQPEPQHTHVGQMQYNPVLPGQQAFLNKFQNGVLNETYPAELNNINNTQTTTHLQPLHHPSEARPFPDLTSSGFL
In short: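 Endogenous factor activity is tracked through cis-promoter reporter units transfected into HepG2 cells. Transcript levels at 24 h are read by fluorescent RT-PCR and capillary electrophoresis, with activity in either direction scored relative to DMSO.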

[7] = ATG_AP_1_CIS: Attagene CIS-FACTORIAL HepG2 Assay for human Activator Protein 1 (AP-1) (AID 2282931); conditions: HepG2 Attagene cis-factorial AP-1 reporter mRNA; actives raise or lower the signal
In short: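 We transfected HepG2 cells transiently with a set of cis-regulated reporter transcription units, dosed them for 24 h, and quantified reporter mRNA via RT-PCR and capillary electrophoresis, scoring gain or loss of signal relative to DMSO.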

[8] = ATG_AP_2_CIS: Attagene CIS-FACTORIAL HepG2 Assay for human Activator Protein 2 (AP-2) (AID 2282932); conditions: HepG2 AP-2 cis-reporter, Attagene transcription factor profiling; actives raise or lower the signal
In short: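 Read-out: fluorescent reporter mRNA via RT-PCR and capillary electrophoresis, 24 h post-dose in transiently transfected HepG2. Endogenous factors drive cis-promoter reporters; gain or loss of signal fitted bidirectionally against DMSO.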

[9] = ATG_BRE_CIS: Attagene CIS-FACTORIAL HepG2 Assay for human Bone Morphogenetic Protein (BMP) Response Element (BRE) (AID 2282933); conditions: HepG2 BMP response element reporter, Attagene transcription factor profiling; actives raise or lower the signal
In short: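 Multiplexed cis-reporter assay, HepG2, 24 h exposure. mRNA from reporter units quantified via RT-PCR/CE; DMSO baseline; bidirectional curve fit.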

[10] = target: Retinoic acid receptor alpha (Homo sapiens) (UniProt P10276); experiment: ATG_DR5_RAR_CIS: Attagene CIS-FACTORIAL HepG2 Assay for human Retinoic Acid Receptor Alpha (RARE), DR5 submotif (AID 2282934); conditions: HepG2 Attagene cis-factorial RARE DR5 reporter, mRNA; actives raise or lower the signal;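 as to AC50: reporter responds to endogenous RAR alpha beta and gamma in HepG2 not RARA alone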
Retinoic acid receptor alpha (Homo sapiens), sequence (P10276 whole entry, looked up): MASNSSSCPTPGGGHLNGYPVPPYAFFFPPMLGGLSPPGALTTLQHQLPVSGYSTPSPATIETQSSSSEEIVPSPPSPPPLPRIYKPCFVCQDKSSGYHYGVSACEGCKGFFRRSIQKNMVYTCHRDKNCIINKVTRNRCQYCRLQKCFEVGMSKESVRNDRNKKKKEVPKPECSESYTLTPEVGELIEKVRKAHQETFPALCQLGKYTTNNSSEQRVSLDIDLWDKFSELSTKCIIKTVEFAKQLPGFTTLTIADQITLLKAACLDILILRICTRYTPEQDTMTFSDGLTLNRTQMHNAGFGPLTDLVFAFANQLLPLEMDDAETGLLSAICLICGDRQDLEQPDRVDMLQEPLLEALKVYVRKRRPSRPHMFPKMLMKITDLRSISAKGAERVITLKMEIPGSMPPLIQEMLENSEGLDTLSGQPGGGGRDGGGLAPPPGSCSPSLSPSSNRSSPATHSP
In short: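 After 24 h of chemical exposure, transiently transfected HepG2 cells were lysed for total RNA; the DR5-regulated reporter transcript was quantified via RT-PCR and capillary electrophoresis, with activity fitted bidirectionally against DMSO.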

[11] = target: Transcription factor E2F1 (Homo sapiens) (UniProt Q01094); experiment: ATG_E2F_CIS: Attagene CIS-FACTORIAL HepG2 Assay for human E2F Transcription Factor 1 (AID 2282935); conditions: HepG2 Attagene cis-reporter, E2F reporter RNA transcripts; actives raise or lower the signal
Transcription factor E2F1 (Homo sapiens), sequence (Q01094 whole entry, looked up): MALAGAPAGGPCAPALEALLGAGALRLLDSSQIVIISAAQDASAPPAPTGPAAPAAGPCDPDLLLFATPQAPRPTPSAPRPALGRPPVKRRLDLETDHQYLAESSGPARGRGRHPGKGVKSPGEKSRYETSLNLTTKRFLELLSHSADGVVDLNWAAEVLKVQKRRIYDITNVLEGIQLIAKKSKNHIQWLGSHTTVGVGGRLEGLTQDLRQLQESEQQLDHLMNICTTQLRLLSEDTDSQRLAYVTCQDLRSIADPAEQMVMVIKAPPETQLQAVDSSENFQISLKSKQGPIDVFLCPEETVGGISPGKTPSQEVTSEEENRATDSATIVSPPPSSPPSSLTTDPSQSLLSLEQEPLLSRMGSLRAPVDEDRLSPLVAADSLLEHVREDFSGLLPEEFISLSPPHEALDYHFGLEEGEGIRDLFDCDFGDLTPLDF
In short: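 Transient MRTU transfection of HepG2; 24 h compound exposure; RNA → oligo(dT) RT → PCR → FAM label → HpaI cut → CE fluorescence. Gain/loss of signal fit against DMSO.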

[12] = ATG_E_Box_CIS: Attagene CIS-FACTORIAL HepG2 Assay for human Enhancer Box (E-box) (AID 2282936); conditions: HepG2 E-box cis-reporter transcription, actives raise or lower the signal
In short: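 Transiently transfected HepG2, endogenous TF-driven reporters, 24 h dosing. Readout: RT-PCR plus capillary electrophoresis of fluorescent reporter fragments. Gain or loss of signal fitted bidirectionally against DMSO baseline.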

[13] = ATG_M_61_CIS: Attagene CIS-FACTORIAL HepG2 Assay for M61 Transcription Factor (Internal Marker) (AID 2282937); conditions: HepG2 Attagene CIS-FACTORIAL M61 internal marker reporter; actives raise or lower the signal
In short: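 Multiplexed reporter mRNA assay, HepG2 human hepatoma cells, 24 h treatment. Signal: FAM-labelled, HpaI-digested RT-PCR fragments by CE. Fit: bidirectional, baseline DMSO.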

[14] = ATG_EGR_CIS: Attagene CIS-FACTORIAL HepG2 Assay for human Early Growth Response 1 (EGR1) (AID 2282938); conditions: HepG2 Attagene CIS-FACTORIAL EGR reporter mRNA; actives raise or lower the signal
In short: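 Multiplexed cis-reporter system in human hepatoma HepG2 cells, transiently transfected. Cells are dosed for 24 h; reporter transcripts are amplified, fluorescently tagged and sized by capillary electrophoresis, with DMSO as negative control.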

[15] = ATG_M_19_CIS: Attagene CIS-FACTORIAL HepG2 Assay for M19 Transcription Factor (Internal Marker) (AID 2282939); conditions: HepG2 Attagene CIS-FACTORIAL M19 internal marker reporter; actives raise or lower the signal
In short: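 Signals come from fluorescence of labelled reporter-specific PCR fragments resolved by capillary electrophoresis, following 24 h treatment of HepG2 cells transfected with cis-promoter reporter units; activity was fitted in both directions relative to DMSO.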

[16] = ATG_ERE_CIS: Attagene CIS-FACTORIAL HepG2 Assay for Estrogen Response Element (ERE) (AID 2282940); conditions: HepG2 ERE cis-reporter, Attagene RNA transcript; actives raise or lower the signal
In short: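 Fluorescence of capillary-separated, FAM-labelled reporter cDNA fragments indicates reporter mRNA levels in HepG2 cells exposed to chemicals for 24 h. Transient transfection with cis-regulated units; data fitted in both directions against DMSO.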

[17] = ATG_Ets_CIS: Attagene CIS-FACTORIAL HepG2 Assay for human Erythroblast Transformation Specific (ETS) (AID 2282941); conditions: HepG2 ETS cis-reporter transcription, actives raise or lower the signal
In short: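 Cis-regulated reporter mRNA induction in HepG2 (transient transfection), 24 h exposure, RT-PCR plus capillary electrophoresis detection; DMSO serves as negative control and baseline.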

[18] = target: Hepatocyte nuclear factor 3-beta (Homo sapiens) (UniProt Q9Y261); experiment: ATG_FoxA2_CIS: Attagene CIS-FACTORIAL HepG2 Assay for human Forkhead box A2 (FOXA2) (AID 2282942); conditions: HepG2 cis-reporter transcription factor activity, 24 h; actives raise or lower the signal
Hepatocyte nuclear factor 3-beta (Homo sapiens), sequence (Q9Y261 whole entry, looked up): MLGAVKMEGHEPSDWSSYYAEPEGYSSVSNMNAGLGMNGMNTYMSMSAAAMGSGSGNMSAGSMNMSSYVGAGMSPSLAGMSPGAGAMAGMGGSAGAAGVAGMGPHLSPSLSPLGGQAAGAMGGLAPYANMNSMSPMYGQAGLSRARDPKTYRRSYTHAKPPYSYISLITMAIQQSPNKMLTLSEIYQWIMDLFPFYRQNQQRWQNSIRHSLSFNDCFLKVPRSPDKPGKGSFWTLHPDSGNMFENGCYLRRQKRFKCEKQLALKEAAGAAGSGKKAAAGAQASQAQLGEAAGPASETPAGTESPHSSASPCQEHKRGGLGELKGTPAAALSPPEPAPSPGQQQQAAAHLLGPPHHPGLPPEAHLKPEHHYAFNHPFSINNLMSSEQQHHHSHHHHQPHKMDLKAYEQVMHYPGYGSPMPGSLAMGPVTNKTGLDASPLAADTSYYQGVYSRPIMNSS
In short: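 Multiplexed cis-element reporter assay in transiently transfected HepG2. Twenty-four hours post-dosing, RNA was reverse-transcribed, amplified, FAM-labelled, HpaI-digested and separated by CE. Activity gain or loss relative to DMSO.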

[19] = ATG_FoxO_CIS: Attagene CIS-FACTORIAL HepG2 Assay for human Forkhead box O (FoxO) (AID 2282943); conditions: HepG2 Attagene cis-reporter, FoxO element, mRNA; actives raise or lower the signal
In short: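 Transfected HepG2 reporter cells exposed to test chemical for 24 h; reporter RNA measured by reverse transcription, PCR and fluorescent capillary electrophoresis; curves fitted for increases and decreases against DMSO.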

[20] = ATG_GATA_CIS: Attagene CIS-FACTORIAL HepG2 Assay for human GATA Binding Protein (AID 2282944); conditions: HepG2 GATA cis-element reporter, Attagene multiplex mRNA; actives raise or lower the signal
In short: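 After transfecting HepG2 cells with multiple cis-regulated reporter units, chemicals are dosed for 24 h; isolated RNA undergoes RT-PCR and fluorescent labeling before capillary electrophoresis, with activity expressed against DMSO.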

With CC(C)(C)c1ccc(O)c(C(C)(C)C)c1 the outcome [1] was “inactive”, the outcome [2] was “inactive” and the outcome [3] was “inactive”. The outcome [4] was “inactive”, the outcome [5] was “inactive” and the outcome [6] was “inactive”. The AC50 [7] was 15.9 µM (active), the outcome [8] was “inactive” and the outcome [9] was “inactive”. For the same compound, the outcome [10] was “inactive”, the outcome [11] was “inactive” and the outcome [12] was “inactive”. For the same compound, the outcome [13] was “inactive”, the outcome [14] was “inactive” and the outcome [15] was “inactive”. For the same compound, the outcome [16] was “inactive”, the outcome [17] was “inactive” and the outcome [18] was “inactive”. For the same compound, the outcome [19] was “inactive” and the outcome [20] was “inactive”.
With COC(=O)CCCCC(=O)OC the outcome [1] was “inactive”, the outcome [2] was “inactive” and the outcome [3] was “inactive”. For the same compound, the outcome [4] was “inactive”, the outcome [5] was “inactive” and the outcome [6] was “inactive”. For the same compound, the outcome [7] was “inactive”, the outcome [8] was “inactive” and the outcome [9] was “inactive”. The outcome [10] was “inactive”, the outcome [11] was “inactive” and the outcome [12] was “inactive”. The outcome [13] was “inactive”, the outcome [14] was “inactive” and the outcome [15] was “inactive”. The outcome [16] was “inactive”, the outcome [17] was “inactive” and the outcome [18] was “inactive”. For the same compound, the outcome [19] was “inactive” and the outcome [20] was “inactive”.
In the case of C=C(C)C(=O)OCCC(F)(F)C(F)(F)C(F)(F)C(F)(F)C(F)(F)C(F)(F)F, the outcome [1] is reported as “inactive”, the outcome [2] is reported as “inactive” and the outcome [3] is reported as “inactive”. The outcome [4] was “inactive”, the outcome [5] was “inactive” and the AC50 [6] was 54.4 µM (active). The outcome [6] was “inactive”, the outcome [7] was “inactive” and the outcome [8] was “inactive”. The outcome [9] was “inactive”, the outcome [11] was “inactive” and the outcome [12] was “inactive”. The outcome [13] was “inactive”, the outcome [14] was “inactive” and the outcome [15] was “inactive”. The AC50 [16] was 57.4 µM (active) and 150 µM (active), the outcome [17] was “inactive” and the outcome [18] was “inactive”. The outcome [19] was “inactive” and the outcome [20] was “inactive”.
In the case of CCCCOCCO, the outcome [1] is reported as “inactive”, the outcome [2] is reported as “inactive” and the outcome [3] is reported as “inactive”. The outcome [4] was “inactive”, the outcome [5] was “inactive” and the outcome [6] was “inactive”. The outcome [7] was “inactive”, the outcome [8] was “inactive” and the outcome [9] was “inactive”. For the same compound, the outcome [10] was “inactive”, the outcome [11] was “inactive” and the outcome [12] was “inactive”. The outcome [13] was “inactive”, the outcome [14] was “inactive” and the outcome [15] was “inactive”. For the same compound, the AC50 [16] was 134 µM (active), the outcome [17] was “inactive” and the outcome [18] was “inactive”. The outcome [19] was “inactive” and the outcome [20] was “inactive”.
For CCCOC(=O)c1ccc(O)cc1, the outcome [1] was “inactive”, the AC50 [2] was 171 µM (active) and the outcome [2] was “inactive”. The outcome [3] was “inactive”, the AC50 [4] was 121 µM (active) and the outcome [4] was “inactive”. The AC50 [5] was 26.1 µM (active), the outcome [5] was “inactive” and the outcome [6] was “inactive”. The AC50 [7] was 48.2 µM (active), the outcome [7] was “inactive” and the outcome [8] was “inactive”. The AC50 [9] was 79.3 µM (active), the outcome [9] was “inactive” and the AC50 [10] was 25.2 µM (active). For the same compound, the outcome [10] was “inactive”, the outcome [11] was “inactive” and the outcome [12] was “inactive”. The outcome [13] was “inactive”, the AC50 [14] was 157 µM (active) and the outcome [14] was “inactive”. The outcome [15] was “inactive”, the AC50 [16] was 6.06 µM (active) and 16 µM (active) and the outcome [17] was “inactive”. For the same compound, the outcome [18] was “inactive”, the outcome [19] was “inactive” and the outcome [20] was “inactive”.
In the case of Nc1cccc2c(N)cccc12, the outcome [1] is reported as “inactive”, the outcome [2] is reported as “inactive” and the outcome [3] is reported as “inactive”. For the same compound, the outcome [4] was “inactive”, the outcome [5] was “inactive” and the AC50 [6] was 2.85 µM (active). For the same compound, the AC50 [7] was 77.7 µM (active), the outcome [8] was “inactive” and the outcome [9] was “inactive”. The outcome [10] was “inactive”, the outcome [11] was “inactive” and the outcome [12] was “inactive”. For the same compound, the outcome [13] was “inactive”, the outcome [14] was “inactive” and the outcome [15] was “inactive”. For the same compound, the outcome [16] was “inactive”, the outcome [17] was “inactive” and the outcome [18] was “inactive”. The outcome [19] was “inactive” and the outcome [20] was “inactive”.
